Measured potencies and affinities stand elsewhere.

In ChEMBL document CHEMBL4513146, “CO-ADD screening of Karazin Kharkiv National University (Ukraine) compounds” one finds Inhibition data, which are given here for 40 compounds.

This experiment has as its system Cryptococcus neoformans. Conditions: Concentration 32 ug.mL-1; ASSAY_TEST Inhibition of Fungal Growth; detection method Resazurin; Absorption (OD600-OD570); plate type 384well; NBS; CORNING #3640. (In general: The colour change of resazurin is a common sign of viable cells or microbes.)
`CCc1nnc2c(SCC(=O)Nc3ccc(C(C)=O)cc3)nc3ccccc3n12`: the Inhibition is listed as -19.53%.
In the case of `COc1cccc(CN(c2ccc(F)c(F)c2)S(=O)(=O)c2ccc3nnc(C)n3c2)c1` it was -8.55%; in that of `Cc1ccc(-c2ccc3nn(CC(=O)NCc4ccc(Cl)cc4)c(=O)n3n2)cc1C`, -11%.
In the case of `COc1ccc(OC)c(NC(=O)Cn2nc3ccc(-c4ccc(C)cc4)nn3c2=O)c1`, the Inhibition is -12.04%.
`COc1ccc(N(Cc2cccc(F)c2)S(=O)(=O)c2ccc3nnc(C)n3c2)cc1`: the Inhibition is recorded as -3.46%.
The result for `CCC(Sc1nnc2c(=O)n(-c3ccc(C)c(C)c3)ccn12)C(=O)Nc1cc(OC)ccc1OC` (stereo not given) reads -6.72%.
Turning to `COc1ccc(-c2cc3c4nn(CC(=O)Nc5cccc(C)c5)c(=O)n4ccn3n2)cc1`, the Inhibition is given as -17.04%.
As for `Cc1ccc(NC(=O)CSc2nc3ccccc3n3cnnc23)c(C)c1`, the Inhibition is -16.93%.
Regarding `Cc1nnc2ccc(S(=O)(=O)N(Cc3ccccc3Cl)c3ccc(F)cc3)cn12`, the Inhibition was -2.96%.
In the case of `COc1ccc(NC(=O)Cn2nc3cc(C)nc(Nc4ccc(F)c(C)c4)n3c2=O)cc1` it was -7.34%; in that of `COc1ccccc1CNC(=O)Cn1nc2c(N3CCSCC3)nccn2c1=O`, -6.25%; in that of `O=c1c2sccc2n2c(SCc3cccc(C(F)(F)F)c3)nnc2n1Cc1cccs1`, -17.87%.
In the case of `CCc1nnc2ccc(S(=O)(=O)N(Cc3ccccc3F)c3ccc(OC)cc3)cn12` it was -4.31%; in that of `O=C(Cn1nc2ccc(Sc3cccc(F)c3)nn2c1=O)NCc1ccc(Cl)cc1`, -3.51%.
`CCc1ccc(N(Cc2ccc(C)cc2)S(=O)(=O)c2cccn3c(C)nnc23)cc1`: the Inhibition was -6.65%.
Consider `Cc1ccc(-c2ccc3nn(Cc4cccc(F)c4)c(=O)n3n2)cc1C`, for which the Inhibition is -8.66%.
The result for `CCCn1c(=O)c2sccc2n2c(=O)n(CC(=O)c3cc(C)ccc3C)nc12` reads -24.9%; that for `CC(C)c1nnc2c(SCC(=O)Nc3ccc(C#N)cc3)nc3ccccc3n12`, -7.9%.
In the case of `CC1CCN(C(=O)Cn2nc3n(Cc4cccs4)c(=O)c4sccc4n3c2=O)CC1` it was -10.95%; in that of `Cc1ccccc1CN(c1ccc(C(C)C)cc1)S(=O)(=O)c1cccn2cnnc12`, -21.28%; in that of `COc1ccc(NC(=O)Cn2nc3c(N4CCCC4)nccn3c2=O)cc1Cl`, -15.33%.
In the case of `Cc1ccc(NC(=O)Cn2nc3c(Oc4ccccc4C)nccn3c2=O)cc1F`, the Inhibition is recorded as -11.02%.
`O=C(Cn1nc2c(SC3CCCCC3)nccn2c1=O)Nc1ccc(F)cc1`: the Inhibition is listed as -30.85%.
In the case of `Cc1ccc(NC(=O)c2ccc3nnc(SCC(=O)Nc4ccc(Br)cc4)n3c2)cc1` it was -17.05%.
As for `Cc1ccc(Sc2nccn3c(=O)n(CC(=O)Nc4ccccc4C)nc23)c(C)c1`, the Inhibition is given as -25.74%.
For `O=C(CCc1nnc2c3cc(-c4ccc(F)cc4)nn3ccn12)NCc1ccccc1Cl`, the Inhibition is -27.21%.
`O=c1c2nn(Cc3ccc(F)cc3)c(=O)n2ccn1-c1ccccc1`: the Inhibition is -6.47%.
In the case of `Cc1ccccc1Oc1nc2ccccc2n2c(=O)n(CC(=O)NCc3ccc4c(c3)OCO4)nc12` it was -16.39%.
The result for `Cc1cc(C)cc(Nc2nc(C)cc3nn(CC(=O)NC4CCCC4)c(=O)n23)c1` reads -8.76%; that for `CCCCOc1ccc(-c2cc3c4nnc(SCC(=O)N(C)c5ccc(F)cc5)n4ccn3n2)cc1`, -9.29%.
For the compound `COc1ccc(OC)c(NC(=O)Cn2nc3c4c5c(sc4ncn3c2=O)CCCC5)c1`, the Inhibition is recorded as -30.54%.
As to `O=C(Cn1nc2c(Sc3ccccc3)nccn2c1=O)Nc1ccc2c(c1)OCCO2`, the Inhibition is given as -3.83%.
For `O=c1c2sccc2n2c(=O)n(Cc3ccc(F)cc3)nc2n1Cc1cccs1`, the Inhibition was -26.83%.
The result for `CCOc1ccc(-n2ccn3c(SCC(=O)Nc4ccccc4C(F)(F)F)nnc3c2=O)cc1` reads -14.22%; that for `O=C(CSc1nc2ccccc2n2cnnc12)N1CCN(c2ccc(F)cc2)CC1`, 6.24%.
As to `Cc1nnc2ccc(S(=O)(=O)N(Cc3cccc(F)c3)c3cc(F)cc(F)c3)cn12`, the Inhibition is recorded as -12.8%.
Regarding `CC(C)CCNC(=O)Cn1nc2n(Cc3cccs3)c(=O)c3sccc3n2c1=O`, the Inhibition is recorded as -17.23%.
The result for `Cc1nnc2c(S(=O)(=O)N(Cc3ccccc3F)c3ccc(C(C)C)cc3)cccn12` reads -4.75%.
In the case of `CC(C)Cn1c(=O)c2sccc2n2c(=O)n(Cc3cccc(Br)c3)nc12` it was -24.19%; in that of `COc1ccc(-c2cc3c4nnc(SCC(=O)NCc5cccc(OC)c5OC)n4ccn3n2)cc1`, -15.85%.

As a reminder, the Inhibition is the change of the read-out against control, counted positive when it falls.
